Source: PubChem BioAssay (several laboratories)
Hits are enriched below; roughly 2.3% of the tested compounds scored in any of these assays.
EBV LMP1 NFkB – EBV LMP1-driven NF-kappaB luciferase reporter inhibitors, primary screen, cell-based, luminescence, single point; LMP1-induced NF-kappaB luciferase reporter cells; inhibition, % at 12.5 µM; 0.69% of 350,000 active; in the data active means inhibition above about 41%; inconclusive means no clear call, values can overlap the other calls;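 further: 0% = neutral control wells and 100% = reference inhibitor control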
Gli-Sufu antag – Gli-Sufu pathway antagonists, primary screen, luciferase luminescence, Sufu-KO-LIGHT cells, uHTS. Sufu-KO-LIGHT fibroblasts, Gli luciferase reporter luminescence. inhibition, % at 5 µM. 0.74% of 340,000 active. AID 588413, 2011;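 active means inhibition above about 55%, limit read from the data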;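 further: 0% = DMSO-treated cells and 100% = wells with medium but no cells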
Jurkat NFkB inh – inhibitors of induced NF-kB luciferase reporter, primary screen, TCR NF-kB activation inhibitor project, cell-based, luminescence, uHTS; Jurkat, PMA/ionomycin-induced NF-kB luciferase reporter; inhibition, % at 4 µM; 0.53% of 330,000 active; in the data active means inhibition above about 50%
TRPM1 prom inh – inhibitors of MITF-dependent TRPM1 promoter reporter, primary screen, cell-based, SK-MEL-5, single point, luciferase; SK-MEL-5 TRPM1 promoter luciferase, 24 h; inhibition, % at 12.5 µM; 0.83% of 330,000 active; AID 488899, 2010;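 active means mean inhibition across replicates of 60% or more, whatever share of single replicates reaches that level; inconclusive means some that reach 60%, reason not given; inactive means mean inhibition across replicates below 60%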
Shn3 inh set2 – reduction of Shn3 3'UTR firefly luciferase signal, primary screen, Schnurri-3 inhibitor project, cell-based, Clone20 osteoblasts, set 2; 0.52% of 360,000 active; Clone20 osteoblast Shn3 3'UTR firefly luciferase, 24 h; inhibition, % at 12.5 µM; AID 588674, 2011;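 active means mean inhibition of at least 75% with every replicate also reaching 75%; inconclusive means mean inhibition at least 75% but some replicate below; inactive means mean inhibition below 75%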;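 further: 0% = median of neutral control wells and 100% = pilot-screen positive control compound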
697 NFkB inh – inhibitors of PMA/ionomycin-induced NF-kB reporter, 697 cells, primary screen, B-cell NF-kB inhibitor project, cell-based, luminescence, uHTS; 697 B-cell NF-kB luciferase reporter, 16 h; inhibition, % at 4 µM; 0.33% of 330,000 active; in the data active means inhibition above about 35%
Jurkat NFkB conf – PMA/ionomycin-induced NF-kB reporter inhibitors, Jurkat retest, confirmation, T-cell NF-kB inhibitor project, cell-based, luminescence, single concentration; shares compounds with Jurkat NFkB inh; Jurkat NF-kB luciferase, 16 h; inhibition, % at 4 µM; 27% of 2,700 active; AID 435020, 2010;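 active means inhibition reaching about 45% at 4 µM in either replicate, limit read from the data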;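 further: plate controls were PMA/ionomycin stimulated DMSO wells for no effect and unstimulated DMSO wells for full effect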
Starred values were filed as active, the others as inactive; ? = inconclusive; / = no result given.

SMILES	EBV LMP1 NFkB	Gli-Sufu antag	Jurkat NFkB inh	TRPM1 prom inh	Shn3 inh set2	697 NFkB inh	Jurkat NFkB conf
O=C(c1cccc(OCc2ccccc2)c1)N1CCOCC1	1	-7	-9	-6	-4	11	/
COc1ccc(-c2cc(=Nc3ccc(C(=O)O)cc3)c3cc(C)ccc3o2)cc1	-15	-102	-178	-60	-28	-143	-116
O=C1CC(c2ccccc2Br)c2cc3c(cc2N1)CCC3 (configuration not stated)	/	/	55*	/	/	-47	12
COc1cc(/C=C(\C#N)c2ccccn2)cc(OC)c1O	-10	6	8	0	5	14	/
OC(c1cc(-c2ccc(C(F)(F)F)cc2)nc(C(F)(F)F)c1)C1CCCCN1 (configuration not stated)	-12	-26	52*	100*	96*	-22	18
CCOC(=O)c1sc2nc3c(cc2c1N)COC(C)(CC)C3 (configuration not stated)	-41	-151	-212	-43	-58	-192	-110
CSc1sc(C#N)c2c1/C(=N\O)CCC2	9	-6	-8	7	3	-24	/
O=C(OCn1ncc(Br)c(Br)c1=O)c1ccccc1Cl	14	12	21	89*	97*	-29	/
CN1C/C(=C/c2ccncc2)C(=O)/C(=C/c2ccncc2)C1	4	-16	3	8	-2	2	/
CCOc1cccc(-c2nnc3sc(C4CCCCC4)nn23)c1	12	-2	-1	-14	14	-16	/
COc1cc2cc(C#N)c(SCC(=O)N3CCOCC3)nc2cc1OC	-7	-13	-48	-14	-26	14	/
CCOC(=O)c1c(-c2ccccc2)oc2ccc(OCC(O)CNCCN(C)C)cc12 (configuration not stated)	5	14	56*	66*	15	7	13
O=C(Nc1ccccc1)c1cccnc1NCCc1ccccc1	-3	-2	-13	7	-5	-5	/
CCCC1CC(C#N)N(N(C)C)C1=C(C#N)C#N (configuration not stated)	-1	5	-1	-8	-69	-5	/
COc1cccc(Cn2c(Oc3cccc(C)c3)nc3c2c(=O)n(C)c(=O)n3C)c1	-1	12	27	1	34	-6	/
O=C(Nc1ccc2c(c1)CCC2)c1cccs1	-32	-53	-176	-70	-91	-145	-108
O=C(Nc1ccc(Cl)c(Cl)c1)c1ccccc1	-53	-74	-188	-57	-49	-126	-93
O=C1CC(c2ccccc2)CC(O)=C1C=Nc1ccccc1 (configuration not stated)	-13	23	-6	-14	2	3	/
O=C(Nc1ccc(N2CCN(C(=O)c3cccs3)CC2)cc1)c1ccc([N+](=O)[O-])o1	-51	/	52*	98*	-15	-32	22
COc1ccc(-c2nnc(SCc3ccccc3F)o2)cc1	-30	-99	-161	-58	-33	-204	-87
COc1ccccc1N1CCN(C(=O)c2ccc3[nH]c(C)c(C)c3c2)CC1	24	7	54*	31	3	8	17
O=C(CCCOC(=O)c1ccc(O)cc1)c1ccccc1	-4	-7	-15	-24	-19	-1	/
COc1ccc(Cl)cc1NC(=O)CN(C)C(=O)c1cc2c(F)cccc2s1	-12	-2	58*	13	-10	1	17
O=C(/C=C/Nc1ccc(F)c(Cl)c1)c1ccccc1	-48	-100	-177	-51	-228	-165	-29
Cc1ccc(C)c(C(=O)CN2Cc3ccccc3C2=O)c1	-12	-3	-10	-217	-29	-15	/
SMILES	EBV LMP1 NFkB	Gli-Sufu antag	Jurkat NFkB inh	TRPM1 prom inh	Shn3 inh set2	697 NFkB inh	Jurkat NFkB conf
CC(=O)c1ccc2c(c1)C1C=CCC1C(c1cc3c(cc1Br)OCO3)N2 (configuration not stated)	9	1	80*	10	13	-35	29
CCN1CCN(C(c2ccc(OC)cc2)c2nnnn2Cc2ccc3c(c2)OCO3)CC1 (configuration not stated)	-6	15	0	-4	-2	-10	/
O=C(N/N=C/c1ccco1)c1cc(-c2ccccc2)nc2ccccc12	0	46	6	12	-6	-15	/
Cc1ccsc1C(=O)N/N=C/c1ccc2c(c1)OCO2	-12	-80	-154	-10	-52	-196	-70
COCCn1c(C)cc(C(=O)COC(=O)c2cccnc2SC)c1C	7	-53	-87	11	-8	-99	/
Cc1ccccc1-c1nnc(SCc2ccccc2F)o1	-29	-132	-153	-41	-42	-188	-74
COc1cccc(Cn2c(-c3nonc3N)nc3ccccc32)c1	9	15	51*	23	18	-19	34
Cc1ccc(-n2nnnc2-c2cnc3ccc(Cl)cc3c2-c2ccccc2)cc1	17	5	59*	15	22	-7	22
CCOc1cc(C#N)c(NC(=O)c2cccnc2)cc1OCC	-17	-1	62*	18	1	-32	52*
NC(=O)CC(NC(=O)Cc1ccc(Br)cc1)c1ccc(NCC2CC2)c([N+](=O)[O-])c1 (configuration not stated)	10	15	51*	-36	25	8	24
O=C(Nc1ccc(N2CCN(C(=O)c3ccccc3)CC2)c(Cl)c1)c1ccco1	22	-13	13	3	42	-1	/
C=CC(=O)Nc1cccc(N(C)c2ccnc(Nc3ccc(N4CCN(C)CC4)cc3)n2)c1	44*	50	/	25	84	/	/
COc1ccc(C)cc1NC(=S)N1CCN(c2ccccn2)CC1	-3	6	-9	-7	-1	-19	/
COc1ccc2cc(-c3ccsc3)ncc2c1	-17	-76	-151	62*	-23	-156	-92
CCN(CC)C(=O)C1=C(C)N(CCC2=CCCCC2)C(=O)C(CC(=O)NCCN2CCOCC2)C1 (configuration not stated)	-6	/	/	/	-2	/	/
COc1ccc(CNC(=O)c2sc(=O)n(Cc3ccc(C)cc3)c2C)cc1	/	/	/	/	-6	/	/
